The source of these data is PubChem BioAssay (NCI).

This is part of a sample that, as a whole, favours compounds with a hit. Of some 79,000 tested, about 15% had one in any assay. Values without a mark were called inactive. Calls of active or inactive are those of the source. Rule as the data show it: active = growth inhibition above about 70%; inactive = the rest.

Assay [1] can be described thus: NCI Yeast Anticancer Drug Screen. Data for the rad50 strain (AID 155).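 Also: 0% = growth of vehicle-only cultures of the same strain.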 The settings on record: S. cerevisiae rad50 strain growth inhibition, active compounds read high. The method in brief:
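Yeast carrying a defined DNA repair defect were exposed to test compounds, and growth was compared with vehicle-treated controls to give percent inhibition.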

The nature of assay [2]: NCI Yeast Anticancer Drug Screen. Data for the mec2-1 strain (AID 157). The note with it: S. cerevisiae mec2-1 strain, active compounds read high. The method in brief: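 Yeast mec2-1 mutant treated with compound. Readout: growth inhibition vs vehicle controls.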
Assay [3] can be described thus: NCI Yeast Anticancer Drug Screen. Data for the sgs1 mgt1 strain (AID 161).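 Also: 0% = growth of cultures given vehicle only.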 The note with it: S. cerevisiae sgs1 mgt1 strain, active compounds read high. The method in brief: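 Test agents were incubated with a DNA-repair-mutant yeast strain. Growth was then read and compared against vehicle-treated controls.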
A short description of assay [4]: NCI Yeast Anticancer Drug Screen. Data for the cln2 rad14 strain (AID 165).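 Also: 0% = growth equal to vehicle treated cultures.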 The note with it: S. cerevisiae cln2 rad14 strain, active compounds read high. The essentials: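 cln2 rad14 yeast strain; compound exposure; growth inhibition read vs vehicle controls.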
Assay [5] in a line: NCI Yeast Anticancer Drug Screen. Data for the bub3 strain (AID 167). The settings on record: S. cerevisiae bub3 mutant strain, active compounds read high. The essentials:
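Compounds were applied to a genetically altered yeast strain carrying a cell-cycle control defect. Growth inhibition was scored against vehicle-treated controls.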

A short description of assay [6]: NCI Yeast Anticancer Drug Screen. Data for the mlh1 rad18 strain (AID 175). The note with it: S. cerevisiae mlh1 rad18 strain growth inhibition, active compounds read high. The essentials: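 Yeast w/ defined DNA-repair lesions; compound exposure; growth vs vehicle controls → % inhibition.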
Setting [7] is: at 5.0 µM (retest, dose inferred, filed as 0.5).
The mark [8] stands for this setting: at 50.0 µM (retest, dose inferred, filed as 5.0).

For `COc1ccccc1/C=C1\SC(=S)N(/C=C2\C(=O)Oc3ccccc3C2=O)C1=O`, the growth inhibition in assay [1] (setting [7]) was 1%; in assay [1] (setting [8]) it was 12%; in assay [1] (at 50.0 µM), 30.9%; in assay [2] (setting [7]), -3%; in assay [2] (setting [8]), 27%; in assay [2] (at 50.0 µM) it was 18.6%. The growth inhibition in assay [3] (setting [7]) is 8%; in assay [3] (setting [8]), 12%; in assay [3] (at 50.0 µM) it was 54.2%; in assay [4] (setting [7]), -8%; in assay [4] (setting [8]) it was 17%; in assay [4] (at 50.0 µM), 58.9%. The growth inhibition was 20% in assay [5] (setting [7]); 38% in assay [5] (setting [8]); 32.2% in assay [5] (at 50.0 µM); -16% in assay [6] (setting [7]); 14% in assay [6] (setting [8]); 53.7% in assay [6] (at 50.0 µM).
For `CC(C)N(CCOc1ccc(/C=C/c2ccccc2)cc1)C(C)C`, the growth inhibition in assay [1] (setting [7]) was 4%; in assay [1] (setting [8]), 1%; in assay [1] (at 50.0 µM), 12.1%; in assay [2] (setting [7]), 4%; in assay [2] (setting [8]), 1%; in assay [2] (at 50.0 µM), -1.45%. Also, the growth inhibition in assay [3] (setting [7]) is 8%; in assay [3] (setting [8]) it was 2%; in assay [3] (at 50.0 µM), 55.9%; in assay [4] (setting [7]), 6%; in assay [4] (setting [8]), 2%; in assay [4] (at 50.0 µM) it was 8.5%. The growth inhibition in assay [5] (setting [7]) was 4%; in assay [5] (setting [8]), -3%; in assay [5] (at 50.0 µM), 75.8% (active); in assay [6] (setting [7]), 6%; in assay [6] (setting [8]), 4%; in assay [6] (at 50.0 µM) it was 9.3%.
In the case of `O=[N+]([O-])c1ccc(/C=c2\sc3scc(-c4ccc([N+](=O)[O-])cc4)[n+]3\c2=C/c2ccc([N+](=O)[O-])cc2)cc1`, the growth inhibition in assay [1] (setting [7]) is 99% (active); in assay [1] (setting [8]) it was 99% (active); in assay [1] (at 50.0 µM) it was 86.9% (active); in assay [2] (setting [7]), 100% (active); in assay [2] (setting [8]), 99% (active); in assay [2] (at 50.0 µM), 75.5% (active). The growth inhibition in assay [3] (setting [7]) is 88% (active); in assay [3] (setting [8]) it was 99% (active); in assay [3] (at 50.0 µM), 97.5% (active); in assay [4] (setting [7]), 94% (active); in assay [4] (setting [8]) it was 99% (active); in assay [4] (at 50.0 µM), 69.3%. Further, the growth inhibition in assay [5] (setting [7]) is 99% (active); in assay [5] (setting [8]), 99% (active); in assay [5] (at 50.0 µM), 54.1%; in assay [6] (setting [7]), 99% (active); in assay [6] (setting [8]), 99% (active); in assay [6] (at 50.0 µM), 94.6% (active).
Turning to `C(=P(c1ccccc1)(c1ccccc1)c1ccccc1)[P+](c1ccccc1)(c1ccccc1)c1ccccc1.[Br][Cu][Br]`, the growth inhibition in assay [1] (setting [7]) was 98% (active); in assay [1] (setting [8]), 99% (active); in assay [1] (at 50.0 µM), 99.2% (active); in assay [2] (setting [7]), 99% (active); in assay [2] (setting [8]), 99% (active); in assay [2] (at 50.0 µM), 99.5% (active). The growth inhibition in assay [3] (setting [7]) is 99% (active); in assay [3] (setting [8]) it was 99% (active); in assay [3] (at 50.0 µM) it was 99.2% (active); in assay [4] (setting [7]), 98% (active); in assay [4] (setting [8]) it was 99% (active); in assay [4] (at 50.0 µM), 98% (active). In addition, the growth inhibition in assay [5] (setting [7]) is 98% (active); in assay [5] (setting [8]), 99% (active); in assay [5] (at 50.0 µM), 99% (active); in assay [6] (setting [7]) it was 99% (active); in assay [6] (setting [8]), 99% (active); in assay [6] (at 50.0 µM) it was 99.3% (active).
For `CCCCCCCCCCCCCC(=O)CC(=O)c1c(O)cccc1O`, the growth inhibition was 2% in assay [1] (setting [7]); -7% in assay [1] (setting [8]); -9.1% in assay [1] (at 50.0 µM); -3% in assay [2] (setting [7]); -1% in assay [2] (setting [8]); -5.8% in assay [2] (at 50.0 µM). Moreover, the growth inhibition in assay [3] (setting [7]) is 7%; in assay [3] (setting [8]), -13%; in assay [3] (at 50.0 µM) it was -3.9%; in assay [4] (setting [7]), 10%; in assay [4] (setting [8]), 12%; in assay [4] (at 50.0 µM), -64.6%. Besides, the growth inhibition in assay [5] (setting [7]) was -11%; in assay [5] (setting [8]), -5%; in assay [5] (at 50.0 µM) it was 7%; in assay [6] (setting [7]), 35%; in assay [6] (setting [8]), 17%; in assay [6] (at 50.0 µM), 17.1%.
With `Sc1c(Br)cc(Br)cc1Br.[Ag]`, the growth inhibition in assay [1] (setting [7]) was 7%; in assay [1] (setting [8]), 99% (active); in assay [1] (at 50.0 µM) it was 31.6%; in assay [2] (setting [7]), 6%; in assay [2] (setting [8]), 100% (active); in assay [2] (at 50.0 µM), 30.9%. Besides, the growth inhibition in assay [3] (setting [7]) is 26%; in assay [3] (setting [8]), 99% (active); in assay [3] (at 50.0 µM), 72.4% (active); in assay [4] (setting [7]), 6%; in assay [4] (setting [8]), 99% (active); in assay [4] (at 50.0 µM), 14.6%. In addition, the growth inhibition was -1% in assay [5] (setting [7]); 100% (active) in assay [5] (setting [8]); 30.7% in assay [5] (at 50.0 µM); 19% in assay [6] (setting [7]); 99% (active) in assay [6] (setting [8]); 59.5% in assay [6] (at 50.0 µM).
Regarding `N#Cc1cc([N+](=O)[O-])ccc1NC(=O)/C(=N/N)C(C(=O)c1ccc(Cl)c(Cl)c1)C1OC(=O)c2ccccc21` (stereo not given), the growth inhibition in assay [1] (setting [7]) was 23%; in assay [1] (setting [8]), 23%; in assay [1] (at 50.0 µM), 91.8% (active); in assay [2] (setting [7]), 11%; in assay [2] (setting [8]) it was 11%; in assay [2] (at 50.0 µM) it was 92.2% (active). The growth inhibition in assay [3] (setting [7]) is 18%; in assay [3] (setting [8]), 18%; in assay [3] (at 50.0 µM), 91.2% (active); in assay [4] (setting [7]), 1%; in assay [4] (setting [8]) it was 1%; in assay [4] (at 50.0 µM), 90.2% (active). The growth inhibition is 11% in assay [5] (setting [7]); 11% in assay [5] (setting [8]); 92.4% (active) in assay [5] (at 50.0 µM); 5% in assay [6] (setting [7]); 5% in assay [6] (setting [8]); 92% (active) in assay [6] (at 50.0 µM).
Turning to `CN(C)C1C=CCC(c2ccccc2)C1[N+](=O)[O-]` (stereo not given), the growth inhibition in assay [1] (setting [7]) was 1%; in assay [1] (setting [8]) it was 83% (active); in assay [1] (at 50.0 µM), 93.2% (active); in assay [2] (setting [7]) it was 10%; in assay [2] (setting [8]), 68%; in assay [2] (at 50.0 µM), 96.9% (active). Besides, the growth inhibition in assay [3] (setting [7]) was 7%; in assay [3] (setting [8]), 81% (active); in assay [3] (at 50.0 µM), 98.5% (active); in assay [4] (setting [7]), 5%; in assay [4] (setting [8]), 70% (active); in assay [4] (at 50.0 µM), 92.3% (active). The growth inhibition in assay [5] (setting [7]) was 1%; in assay [5] (setting [8]), 79% (active); in assay [5] (at 50.0 µM), 92.5% (active); in assay [6] (setting [7]), 5%; in assay [6] (setting [8]), 94% (active); in assay [6] (at 50.0 µM) it was 98.8% (active).
Turning to `COc1ccc2c(C)c(N=C=S)c(=O)oc2c1`, the growth inhibition is 35% in assay [1] (setting [7]); 79% (active) in assay [1] (setting [8]); 60.2% in assay [1] (at 50.0 µM); 13% in assay [2] (setting [7]); 78% (active) in assay [2] (setting [8]); 69% in assay [2] (at 50.0 µM). For the same compound, the growth inhibition was 34% in assay [3] (setting [7]); 81% (active) in assay [3] (setting [8]); 48% in assay [3] (at 50.0 µM); 6% in assay [4] (setting [7]); 33% in assay [4] (setting [8]); 1.75% in assay [4] (at 50.0 µM). Besides, the growth inhibition in assay [5] (setting [7]) is 29%; in assay [5] (setting [8]), 87% (active); in assay [5] (at 50.0 µM) it was 89% (active); in assay [6] (setting [7]), 42%; in assay [6] (setting [8]) it was 89% (active); in assay [6] (at 50.0 µM) it was 74.7% (active).
Consider `Cc1nc(-c2ccccc2)nc2c1nc(C(C)C)n2Nc1ccccc1`, for which the growth inhibition is -2% in assay [1] (setting [7]); 20% in assay [1] (setting [8]); 94.1% (active) in assay [1] (at 50.0 µM); -3% in assay [2] (setting [7]); 41% in assay [2] (setting [8]); 57.6% in assay [2] (at 50.0 µM). For the same compound, the growth inhibition in assay [3] (setting [7]) is 0%; in assay [3] (setting [8]) it was 25%; in assay [3] (at 50.0 µM) it was 73.8% (active); in assay [4] (setting [7]) it was -9%; in assay [4] (setting [8]), 33%; in assay [4] (at 50.0 µM), 64.8%. Moreover, the growth inhibition in assay [5] (setting [7]) is 3%; in assay [5] (setting [8]), 35%; in assay [5] (at 50.0 µM), 80.8% (active); in assay [6] (setting [7]) it was -4%; in assay [6] (setting [8]), 37%; in assay [6] (at 50.0 µM), 78.5% (active).
